In PubChem BioAssay AID1273 (Columbia University Molecular Screening Center, 2008) one finds inhibition and normalized cell count data, which are given here for 24 compounds.

Among all 130,000 compounds or so, about 1,200 (0.92%) were called active.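 Rule for the calls: active = inhibition above the mean plus 3 SD, with well images judged a real hit on visual review (cut at about 60% in these data, passing the limit was not always enough); inconclusive = inhibition over the cutoff but images rejected on review; inactive = inhibition not above the cutoff.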 What follows is part of a selection rich in actives, with near analogues and random picks from the rest.

The inhibition is the drop in the measured response relative to a control, in per cent.

A short description of the test: insulin gene promoter suppression in islet cells – imaging, TRM-6 cells (human fetal islet line), eGFP reporter, cell count, primary screen (AID 1273;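 for normalized cell count: cells exposed to compound for 48 h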). To be noted: at 2 µM, reporter expression induced with tamoxifen; inhibition: stronger effect = higher value; normalized cell count: measured here: cell count, toxicity.
Turning to `C=CCNC(=O)COC(=O)CNC(=O)c1cc(Cl)cc([N+](=O)[O-])c1`, the inhibition was 83.3% (active) and the normalized cell count amounted to 37%.

Turning to `CN(C)C=NC(=O)c1cccn1-c1ncc(C(F)(F)F)cc1Cl`, the inhibition was 31.2% (inactive) and the normalized cell count amounted to 84.7%.

Take `Cc1cc(C#N)c(SCC(N)=O)nc1-c1ccc(F)cc1`: the inhibition was 14.3% (inactive) and the normalized cell count turned out to be 121%.

Consider `NC(=O)Cc1nc2scc(-c3ccc(Cl)cc3)c2c(=O)[nH]1`, for which the inhibition is 5.88% (inactive) and the normalized cell count worked out at 114%.

Take `Cc1cc(C)c2c(n1)nn1c(N3CCN(c4cccc(Cl)c4)CC3)cc(C)nc21`: the inhibition was -82.8% (inactive) and the normalized cell count was determined as 99.8%.

As for `CC(C)(C)SCCNC(=O)c1cccc([N+](=O)[O-])c1`, the inhibition is -42.9% (inactive) and the normalized cell count worked out at 85.5%.

Consider `Cc1ccc2nc(Nc3ncc4c(n3)CC(C)(C)CC4=O)nc(C)c2c1`, for which the inhibition was -25% (inactive) and the normalized cell count amounted to 96.8%.

In the case of `CCCCNC(=O)N1CCN(S(C)(=O)=O)CC1`, the inhibition was -42.9% (inactive) and the normalized cell count came to 86.1%.

Consider `CSCC(NS(=O)(=O)c1ccc(C)cc1)C(=O)O` (stereo not drawn), for which the inhibition is -387% (inactive) and the normalized cell count was determined as 83.3%.

Consider `Cc1ccc(O)c(CCc2ccccc2)n1`, for which the inhibition was 91.9% (active) and the normalized cell count was 94.3%.

As to `COC(=O)C1=C(C)N(c2ccc(Br)cc2)C(=O)/C1=C\c1ccco1`, the inhibition was 25.6% (inactive) and the normalized cell count stood at 98.3%.

With `CCCNCc1cc(OCC)c(OCC(=O)Nc2ccccc2)cc1Br`, the inhibition was 0% (inactive) and the normalized cell count was 99%.

With `CN(CC(=O)Nc1cccc2c1CCCC2)S(=O)(=O)c1ccc(Cl)cc1`, the inhibition is 38.5% (inactive) and the normalized cell count stood at 112%.

For `Cc1cccc(N2C(=O)c3cccnc3C2=O)c1`, the inhibition is 11.4% (inactive) and the normalized cell count amounted to 66.7%.

Take `O=C1CCC(C(=O)Nc2ccc(OC(F)F)cc2)N1` (stereo not drawn): the inhibition was 72.7% (active) and the normalized cell count was found to be 73.3%.

For `COC(=O)c1cc(C)sc1NC(=O)CC1Nc2ccccc2NC1=O` (stereo not drawn), the inhibition is 40.5% (inactive) and the normalized cell count is 145%.

As to `COc1cccc(NC(=O)C2CCCN2C(=O)OCc2ccccc2)c1` (stereo not drawn), the inhibition is -34.4% (inactive) and the normalized cell count amounted to 106%.

As for `Cc1onc(C(=O)NN)c1C(=O)N1CCN(C(c2ccccc2)c2ccccc2)CC1`, the inhibition was 81.8% (active) and the normalized cell count was 29.3%.

On to `C#CCOCCOCCOCCNc1nc(N2CCN(C(=O)[C@H](C(C)C)n3cc(CCO)nn3)CC2)nc(N2CCN(C(=O)[C@H](C(C)C)n3cc(CCO)nn3)CC2)n1`, for which the inhibition is 50% (inactive) and the normalized cell count is 117%.

With `COc1cccc(NC(=O)CS(=O)(=O)c2cn(CC(=O)N3CCOCC3)c3ccccc23)c1`, the inhibition is -16.7% (inactive) and the normalized cell count amounted to 88.8%.

Consider `COC(=O)C(NS(=O)(=O)c1ccc(F)cc1)c1ccccc1` (stereo not drawn), for which the inhibition is -16.3% (inactive) and the normalized cell count was found to be 140%.

Consider `Cc1c(Nc2nc3ccccc3nc2NS(=O)(=O)c2cccs2)c(=O)n(-c2ccccc2)n1C`, for which the inhibition was 75% (active) and the normalized cell count stood at 38.1%.

For the compound `CC(Oc1ccc(Cl)cc1)C(=O)OCC(=O)Nc1ncc(Cl)cc1Cl` (stereo not drawn), the inhibition was 20% (inactive) and the normalized cell count stood at 100%.

As for `Cc1ccccc1N1C(=O)C(Oc2ccc(Cl)cc2)C1CNCC1CCCO1` (stereo not drawn), the inhibition is -11.8% (inactive) and the normalized cell count was 94.4%.
